Results filed as inconclusive are left out. The source made the active and inactive calls. The call rests on the fitted dose curve; in most records, active means well fitted curve in the direction sought with a large enough effect in the signal ratio, with a control signal flat (not every such curve was filed as active); inconclusive means small, poorly fitted or top-dose-only effect, or a change in a side signal; inactive means no such curve, though single readings can be large or run the other way; the % refers to the signal ratio.
Assay: qHTS Assay for Identification of Small Molecule Inducers of Hypoxia Response (AID 2120); on activation: 0% is about no effect
Conditions: hypoxia response reporter cells, beta-lactamase ratio readout; series mostly up to 104 µM; activation: at the top concentration
Description: NIH Chemical Genomics Center [NCGC]
NIH Molecular Libraries Screening Centers Network [MLSCN]
National Institutes of Environmental Health Sciences [NIEHS]
National Toxicology Program [NTP]
Hypoxia-inducible factor-1 (HIF-1) is the major hypoxia-regulated transcription factor that controls cellular responses to low oxygen concentration. HIF-1 is composed of two subunits: hypoxia responsive HIF-1a and constitutively expressed HIF-1b, which is also known as aryl hydrocarbon receptor nuclear translocator. During hypoxic conditions, HIF-1a heterodimerizes with HIF-1b and translocates into the nucleus where the HIF-1 complex binds to the hypoxia-response element (HRE) and activates expression of target genes such as VEGF (vascular endothelial growth factor). The HIF-1 pathway is essential to normal growth and development, and is involved in the pathophysiology of cancer, inflammation, and ischemia.
Using a beta-lactamase reporter-gene under control of the hypoxia response element, a cell-based assay [CellSensor(TM) HRE-bla ME-180 developed by Invitrogen Corp.] was used to measure hypoxia-induced signaling. Library compounds were measured for their ability to induce the reporter gene activity. Compounds were screened in a titration series in 1536-well format. The inducers were identified based on the AC50 values derived from the screening data.
NCGC Assay Protocol Summary
2500 cells/5uL in Opti-MEM medium containing 0.5% dialyzed FBS, 0.1 mM NEAA, 1 mM sodium pyruvate and 10 mM HEPES was dispensed into 1536-well plates and cells were cultured at 37 degrees Celsius for 4-5 hours and then 23 nL of compounds or DMSO were delivered to each well using a pin tool. The plates were incubated at 37 degrees Celsius for 17 hours. 1 uL of CCF4-dye mixture was added to each well. After incubated at room temperature for 2.5 hours the plates were measured on an EnVision plate reader at Excitation 405nm, Emission1=460nm and Emission 2=530nm. The %Activity was determined from the ratio of 460nm/530nm.
Potency means the concentration at half of the fitted maximal effect.

Structure (SMILES) | activation | Potency
CCCCCCCCOc1ccc(C(=O)O)cc1 | 3.32% (inactive) | –
C=CC1CO1 (stereo not given) | 0.902% (inactive) | –
Brc1ccc(-c2ccccc2)cc1 | 1.63% (inactive) | –
CCCCC(CC)COCCCN (stereo not given) | 0.897% (inactive) | –
NC(=O)Nc1nc2ccccc2[nH]1 | 0.121% (inactive) | –
c1ccc(COCc2ccccc2)cc1 | -0.36% (inactive) | –
O=c1[nH]ncc2ccccc12 | -0.311% (inactive) | –
c1c[nH]cn1 | 0.877% (inactive) | –
CC(C)(C)C(=O)C1C(=O)c2ccccc2C1=O | 1.03% (inactive) | –
C=CC(=O)CC | 3.85% (inactive) | –
c1ccc(SCCSc2ccccc2)cc1 | -0.614% (inactive) | –
Cc1cc(-c2ccc(N=Nc3cc(S(=O)(=O)O)c4ccccc4c3N)c(C)c2)ccc1N=Nc1cc(S(=O)(=O)O)c2ccccc2c1N | 7.56% (inactive) | –
COc1ccc(C)cc1N | 0.987% (inactive) | –
Oc1cc(Cl)cc(Cl)c1Cl | 1.61% (inactive) | –
Cc1cc2nc(N)sc2cc1C | -0.244% (inactive) | –
CCOC(=O)C1OC1c1ccccc1 (stereo not given) | 2.11% (inactive) | –
OCC(CO)(CBr)CBr | -0.0975% (inactive) | –
Nc1ccccc1O | 2.12% (inactive) | –
CC(=O)CC(=O)Nc1ccccc1 | 0% (inactive) | –
CC1=C(/C=C/C(C)=C/C=C/C(C)=C/C=O)C(C)(C)CCC1 | 0.877% (inactive) | –

Structure (SMILES) | activation | Potency
O=C(O)/C=C/c1ccc(/C=C/C(=O)O)cc1 | 1.62% (inactive) | –
C=C1CC[C@H](O)C/C1=C/C=C1\CCC[C@]2(C)[C@@H]([C@H](C)CCCC(C)C)CC[C@@H]12 | 1.21% (inactive) | –
CC(C)S | 0.121% (inactive) | –
CCc1ccc(C(c2ccc(CC)cc2)C(Cl)Cl)cc1 | 2.12% (inactive) | –
C=CC(=O)OCCCCCCOC(=O)C=C | 1.81% (inactive) | –
CCCCCCc1ccc(-c2ccc(C#N)cc2)cc1 | 0.609% (inactive) | –
COc1cc(-c2ccc(N=C=O)c(OC)c2)ccc1N=C=O | 2.62% (inactive) | –
CCCCC(CC)COP(=O)(OCC(CC)CCCC)OCC(CC)CCCC (stereo not given) | 0.458% (inactive) | –
CC(C)COC(=O)COc1cc(Cl)c(Cl)cc1Cl | 1.81% (inactive) | –
Brc1cc(Oc2cc(Br)c(Br)c(Br)c2Br)c(Br)c(Br)c1Br | 1.22% (inactive) | –
O=C1c2ccccc2C(=O)C1(O)O | 0.745% (inactive) | –
Nc1cc(C(=O)O)c(O)c(S(=O)(=O)O)c1 | -0.221% (inactive) | –
Nc1cc([N+](=O)[O-])ccc1O | 1.2% (inactive) | –
O=C(Cl)c1ccc([N+](=O)[O-])cc1 | 1.18% (inactive) | –
CCCCCCCC/C=C\CCCCCCCC(=O)N(CCO)CCO | 2.17% (inactive) | –
S=C(NC1CCCCC1)NC1CCCCC1 | 0.0403% (inactive) | –
CCN(CC)c1ccc2c(C)cc(=O)oc2c1 | – | 44.7 µM (active)
CC/C=C/C/C=C/C/C=C/CCCCCCCC(=O)OCC | 1.16% (inactive) | –
Nc1ccc2c(c1)C(=O)c1ccccc1C2=O | 2.28% (inactive) | –
O=Nc1ccc(Nc2ccccc2)cc1 | 2.97% (inactive) | –
